Data reported in the supplement of paper PMC11732987, “Enantioselective OTUD7B fragment discovery through chemoproteomics screening and high-throughput optimisation” (Communications Chemistry, 2025).

Columns and labels:
Test in all cases: log2 ratio of Biotin-Ahx-Ub-VS probe labelling (fragment/DMSO); higher = less target engagement (more negative = stronger competition), active = hit call of the paper (q ≤ 0.05, log2 ratio ≤ -1)
Settings in all cases: compound concentration: 200 uM; treatment time: 3 h
[1] = molecular target: USP34 (UniProt Q70CQ2)
USP34, sequence (Q70CQ2 whole entry, the tested form may be a part): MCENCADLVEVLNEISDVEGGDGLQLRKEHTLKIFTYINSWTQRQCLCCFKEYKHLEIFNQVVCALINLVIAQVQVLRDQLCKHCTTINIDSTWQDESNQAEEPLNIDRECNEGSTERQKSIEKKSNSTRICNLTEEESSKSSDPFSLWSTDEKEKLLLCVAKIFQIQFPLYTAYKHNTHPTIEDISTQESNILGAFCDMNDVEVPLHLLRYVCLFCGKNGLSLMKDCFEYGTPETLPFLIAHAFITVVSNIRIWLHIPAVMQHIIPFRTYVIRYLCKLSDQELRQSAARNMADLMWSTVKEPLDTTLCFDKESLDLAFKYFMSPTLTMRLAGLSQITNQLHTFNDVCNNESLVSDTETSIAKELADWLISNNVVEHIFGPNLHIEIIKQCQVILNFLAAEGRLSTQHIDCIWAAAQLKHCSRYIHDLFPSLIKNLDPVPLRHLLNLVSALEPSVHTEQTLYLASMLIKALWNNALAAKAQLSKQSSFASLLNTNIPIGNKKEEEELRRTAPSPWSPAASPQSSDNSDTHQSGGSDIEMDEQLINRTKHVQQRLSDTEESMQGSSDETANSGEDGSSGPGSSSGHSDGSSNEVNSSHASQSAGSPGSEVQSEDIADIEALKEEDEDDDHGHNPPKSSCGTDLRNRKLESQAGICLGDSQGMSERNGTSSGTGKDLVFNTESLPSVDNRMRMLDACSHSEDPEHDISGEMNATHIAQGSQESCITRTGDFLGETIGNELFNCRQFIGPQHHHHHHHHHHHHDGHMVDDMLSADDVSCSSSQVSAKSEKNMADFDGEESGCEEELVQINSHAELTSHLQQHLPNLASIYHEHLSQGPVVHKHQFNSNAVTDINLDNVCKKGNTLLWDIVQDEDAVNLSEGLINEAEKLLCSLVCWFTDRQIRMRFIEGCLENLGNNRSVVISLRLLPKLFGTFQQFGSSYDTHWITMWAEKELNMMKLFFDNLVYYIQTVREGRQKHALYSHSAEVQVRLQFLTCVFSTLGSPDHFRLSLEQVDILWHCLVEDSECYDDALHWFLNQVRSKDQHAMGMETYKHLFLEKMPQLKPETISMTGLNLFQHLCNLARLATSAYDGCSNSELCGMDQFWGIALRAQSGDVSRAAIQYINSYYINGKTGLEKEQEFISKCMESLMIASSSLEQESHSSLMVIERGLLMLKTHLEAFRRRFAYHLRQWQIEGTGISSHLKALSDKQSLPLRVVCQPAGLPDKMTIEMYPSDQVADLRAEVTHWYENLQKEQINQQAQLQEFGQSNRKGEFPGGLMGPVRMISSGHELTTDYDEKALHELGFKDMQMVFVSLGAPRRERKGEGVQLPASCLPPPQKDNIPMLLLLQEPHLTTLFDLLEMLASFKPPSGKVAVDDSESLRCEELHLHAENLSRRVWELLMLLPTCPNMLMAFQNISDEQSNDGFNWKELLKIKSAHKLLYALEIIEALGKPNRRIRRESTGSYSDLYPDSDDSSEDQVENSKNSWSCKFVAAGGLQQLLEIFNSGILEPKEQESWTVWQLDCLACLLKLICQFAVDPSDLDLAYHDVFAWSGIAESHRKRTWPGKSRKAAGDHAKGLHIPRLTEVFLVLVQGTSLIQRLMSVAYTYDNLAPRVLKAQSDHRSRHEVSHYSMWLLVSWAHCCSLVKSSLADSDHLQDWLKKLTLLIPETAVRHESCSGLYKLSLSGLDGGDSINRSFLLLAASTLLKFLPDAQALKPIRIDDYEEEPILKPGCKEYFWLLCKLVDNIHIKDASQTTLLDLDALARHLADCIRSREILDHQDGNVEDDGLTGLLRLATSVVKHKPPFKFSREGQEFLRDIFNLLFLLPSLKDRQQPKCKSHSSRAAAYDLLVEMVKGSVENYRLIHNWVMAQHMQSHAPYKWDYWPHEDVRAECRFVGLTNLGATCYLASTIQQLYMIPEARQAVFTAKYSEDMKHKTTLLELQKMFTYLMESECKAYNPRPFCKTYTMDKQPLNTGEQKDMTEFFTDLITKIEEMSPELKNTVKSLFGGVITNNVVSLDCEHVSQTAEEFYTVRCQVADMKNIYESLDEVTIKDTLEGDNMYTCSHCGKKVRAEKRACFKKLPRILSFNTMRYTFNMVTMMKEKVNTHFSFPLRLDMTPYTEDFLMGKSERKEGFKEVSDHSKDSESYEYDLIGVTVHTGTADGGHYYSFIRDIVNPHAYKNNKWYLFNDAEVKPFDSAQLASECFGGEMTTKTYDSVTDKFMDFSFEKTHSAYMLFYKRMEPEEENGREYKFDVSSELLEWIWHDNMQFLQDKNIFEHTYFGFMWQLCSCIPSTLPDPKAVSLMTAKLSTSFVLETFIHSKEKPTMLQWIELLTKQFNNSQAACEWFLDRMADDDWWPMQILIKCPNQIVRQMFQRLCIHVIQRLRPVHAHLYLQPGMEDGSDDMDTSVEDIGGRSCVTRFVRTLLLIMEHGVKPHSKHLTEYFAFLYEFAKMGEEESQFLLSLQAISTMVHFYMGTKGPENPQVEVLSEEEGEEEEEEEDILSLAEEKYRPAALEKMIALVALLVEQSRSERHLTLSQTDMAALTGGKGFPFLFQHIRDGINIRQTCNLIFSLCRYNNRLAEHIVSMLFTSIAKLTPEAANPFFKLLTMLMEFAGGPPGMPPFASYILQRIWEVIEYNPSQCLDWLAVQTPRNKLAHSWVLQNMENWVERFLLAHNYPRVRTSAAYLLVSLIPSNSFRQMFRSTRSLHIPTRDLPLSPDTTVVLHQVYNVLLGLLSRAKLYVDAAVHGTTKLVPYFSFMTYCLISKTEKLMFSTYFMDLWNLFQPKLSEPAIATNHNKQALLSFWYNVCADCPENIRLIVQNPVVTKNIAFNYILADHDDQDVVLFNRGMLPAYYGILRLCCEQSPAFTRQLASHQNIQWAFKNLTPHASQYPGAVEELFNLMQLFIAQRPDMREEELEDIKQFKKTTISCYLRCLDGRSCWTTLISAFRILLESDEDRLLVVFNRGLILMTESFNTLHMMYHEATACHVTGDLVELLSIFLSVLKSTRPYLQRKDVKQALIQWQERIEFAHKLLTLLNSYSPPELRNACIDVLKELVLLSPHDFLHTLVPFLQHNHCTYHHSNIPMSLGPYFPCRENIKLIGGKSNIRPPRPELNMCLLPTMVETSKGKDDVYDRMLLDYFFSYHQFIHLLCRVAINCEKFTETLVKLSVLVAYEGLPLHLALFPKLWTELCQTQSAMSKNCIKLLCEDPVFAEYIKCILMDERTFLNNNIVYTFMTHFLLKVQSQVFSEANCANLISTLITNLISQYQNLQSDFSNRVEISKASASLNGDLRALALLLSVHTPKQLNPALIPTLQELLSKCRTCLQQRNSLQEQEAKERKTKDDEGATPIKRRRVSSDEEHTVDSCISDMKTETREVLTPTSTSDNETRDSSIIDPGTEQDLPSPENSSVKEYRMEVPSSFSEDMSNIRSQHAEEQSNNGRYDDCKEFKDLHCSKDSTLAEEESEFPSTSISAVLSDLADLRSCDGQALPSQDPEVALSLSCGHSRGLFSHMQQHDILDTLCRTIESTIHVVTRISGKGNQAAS
How it was run: (§1)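 Labelled DUBs from HEK293T lysate were NeutrAvidin-enriched, digested with LysC and trypsin, and run by diaPASEF LC-MS/MS. Before that, each 495 µg sample in Tris/CHAPS/IGEPAL buffer with protease inhibitors was treated in triplicate with fragment at 200 µM or vehicle for 3 h, then with Biotin-Ahx-Ub-VS at 0.5 µM final for 1 h. Values are average log2 ratios of fragment over vehicle by unpaired t-test, based on global-median-normalised Spectronaut label-free quantities from proteins with ≥2 unique peptides.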

[2] = molecular target: T1, USP36 (UniProt Q9P275)
T1 sequence (whole entry): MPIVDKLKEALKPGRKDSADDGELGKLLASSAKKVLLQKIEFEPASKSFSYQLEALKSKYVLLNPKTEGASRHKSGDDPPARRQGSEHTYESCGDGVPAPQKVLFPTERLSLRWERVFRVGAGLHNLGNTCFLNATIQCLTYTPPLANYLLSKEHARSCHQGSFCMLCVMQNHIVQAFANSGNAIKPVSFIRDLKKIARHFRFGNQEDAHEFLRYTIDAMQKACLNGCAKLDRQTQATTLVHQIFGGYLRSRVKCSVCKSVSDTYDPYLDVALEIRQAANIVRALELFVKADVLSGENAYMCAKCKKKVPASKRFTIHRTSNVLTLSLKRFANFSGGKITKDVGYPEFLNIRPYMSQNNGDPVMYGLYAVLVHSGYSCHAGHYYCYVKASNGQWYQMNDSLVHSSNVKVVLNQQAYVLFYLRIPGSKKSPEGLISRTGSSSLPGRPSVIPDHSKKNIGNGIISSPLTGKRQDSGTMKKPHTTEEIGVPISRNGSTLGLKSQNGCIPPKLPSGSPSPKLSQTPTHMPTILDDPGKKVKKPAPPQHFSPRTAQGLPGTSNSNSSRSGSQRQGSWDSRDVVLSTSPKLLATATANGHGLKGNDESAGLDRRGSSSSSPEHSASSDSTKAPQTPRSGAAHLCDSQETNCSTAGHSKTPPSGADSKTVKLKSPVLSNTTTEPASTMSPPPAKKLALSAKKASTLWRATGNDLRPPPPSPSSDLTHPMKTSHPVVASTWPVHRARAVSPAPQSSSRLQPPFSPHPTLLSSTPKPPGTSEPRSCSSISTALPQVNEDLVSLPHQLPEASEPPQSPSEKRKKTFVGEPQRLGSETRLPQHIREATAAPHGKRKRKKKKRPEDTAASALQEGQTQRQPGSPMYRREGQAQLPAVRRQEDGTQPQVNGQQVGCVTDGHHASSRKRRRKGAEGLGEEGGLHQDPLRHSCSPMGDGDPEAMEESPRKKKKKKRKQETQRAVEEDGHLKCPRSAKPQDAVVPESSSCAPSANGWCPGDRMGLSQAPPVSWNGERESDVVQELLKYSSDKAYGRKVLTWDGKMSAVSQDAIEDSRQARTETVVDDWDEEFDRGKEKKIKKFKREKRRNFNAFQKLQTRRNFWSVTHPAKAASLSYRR
How it was run: as §1

[3] = molecular target: T2, USP38 (UniProt Q8NB14)
T2 sequence (whole entry): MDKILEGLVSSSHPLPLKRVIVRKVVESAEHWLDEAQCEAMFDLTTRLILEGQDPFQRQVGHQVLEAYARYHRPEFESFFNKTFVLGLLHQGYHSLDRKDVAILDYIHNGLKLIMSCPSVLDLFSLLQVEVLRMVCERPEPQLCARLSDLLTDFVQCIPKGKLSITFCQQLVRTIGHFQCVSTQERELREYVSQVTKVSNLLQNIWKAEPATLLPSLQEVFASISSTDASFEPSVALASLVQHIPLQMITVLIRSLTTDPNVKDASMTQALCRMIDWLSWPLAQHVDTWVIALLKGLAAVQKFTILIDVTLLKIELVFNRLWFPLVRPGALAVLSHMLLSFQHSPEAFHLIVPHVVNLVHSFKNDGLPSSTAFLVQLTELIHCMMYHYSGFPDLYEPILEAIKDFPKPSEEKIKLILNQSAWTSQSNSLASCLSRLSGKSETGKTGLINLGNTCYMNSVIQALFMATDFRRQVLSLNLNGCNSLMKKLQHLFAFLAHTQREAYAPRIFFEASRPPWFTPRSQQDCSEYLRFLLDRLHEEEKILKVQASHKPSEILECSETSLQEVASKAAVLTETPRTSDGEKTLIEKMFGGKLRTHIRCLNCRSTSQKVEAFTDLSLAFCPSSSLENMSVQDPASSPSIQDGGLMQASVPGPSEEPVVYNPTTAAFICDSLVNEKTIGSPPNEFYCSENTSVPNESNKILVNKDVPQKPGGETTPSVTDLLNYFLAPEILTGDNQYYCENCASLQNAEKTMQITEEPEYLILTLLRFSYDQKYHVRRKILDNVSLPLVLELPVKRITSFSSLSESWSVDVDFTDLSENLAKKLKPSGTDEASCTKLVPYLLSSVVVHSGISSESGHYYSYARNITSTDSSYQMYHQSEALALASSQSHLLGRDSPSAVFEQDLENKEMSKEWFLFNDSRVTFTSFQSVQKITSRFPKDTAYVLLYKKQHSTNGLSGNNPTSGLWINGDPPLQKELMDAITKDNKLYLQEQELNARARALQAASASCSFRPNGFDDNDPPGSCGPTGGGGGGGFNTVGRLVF
How it was run: as §1

[4] = molecular target: T3, USP39 (UniProt Q53GS9)
T3 sequence (whole entry): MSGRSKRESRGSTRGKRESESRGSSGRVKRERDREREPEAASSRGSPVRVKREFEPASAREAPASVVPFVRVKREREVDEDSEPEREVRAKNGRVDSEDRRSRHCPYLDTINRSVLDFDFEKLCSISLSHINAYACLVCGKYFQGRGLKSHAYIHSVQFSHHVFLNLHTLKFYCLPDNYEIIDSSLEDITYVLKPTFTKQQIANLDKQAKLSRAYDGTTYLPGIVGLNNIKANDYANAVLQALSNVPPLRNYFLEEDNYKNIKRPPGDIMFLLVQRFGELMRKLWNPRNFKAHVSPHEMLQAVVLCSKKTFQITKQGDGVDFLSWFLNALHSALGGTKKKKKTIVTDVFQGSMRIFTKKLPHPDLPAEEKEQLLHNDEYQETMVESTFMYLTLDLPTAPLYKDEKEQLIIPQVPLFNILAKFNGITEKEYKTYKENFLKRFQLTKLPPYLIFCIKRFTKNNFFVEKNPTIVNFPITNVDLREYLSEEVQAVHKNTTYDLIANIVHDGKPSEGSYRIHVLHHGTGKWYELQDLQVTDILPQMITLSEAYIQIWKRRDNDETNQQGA
How it was run: as §1

[5] = molecular target: T4, USP4 (UniProt Q13107)
T4 sequence (whole entry): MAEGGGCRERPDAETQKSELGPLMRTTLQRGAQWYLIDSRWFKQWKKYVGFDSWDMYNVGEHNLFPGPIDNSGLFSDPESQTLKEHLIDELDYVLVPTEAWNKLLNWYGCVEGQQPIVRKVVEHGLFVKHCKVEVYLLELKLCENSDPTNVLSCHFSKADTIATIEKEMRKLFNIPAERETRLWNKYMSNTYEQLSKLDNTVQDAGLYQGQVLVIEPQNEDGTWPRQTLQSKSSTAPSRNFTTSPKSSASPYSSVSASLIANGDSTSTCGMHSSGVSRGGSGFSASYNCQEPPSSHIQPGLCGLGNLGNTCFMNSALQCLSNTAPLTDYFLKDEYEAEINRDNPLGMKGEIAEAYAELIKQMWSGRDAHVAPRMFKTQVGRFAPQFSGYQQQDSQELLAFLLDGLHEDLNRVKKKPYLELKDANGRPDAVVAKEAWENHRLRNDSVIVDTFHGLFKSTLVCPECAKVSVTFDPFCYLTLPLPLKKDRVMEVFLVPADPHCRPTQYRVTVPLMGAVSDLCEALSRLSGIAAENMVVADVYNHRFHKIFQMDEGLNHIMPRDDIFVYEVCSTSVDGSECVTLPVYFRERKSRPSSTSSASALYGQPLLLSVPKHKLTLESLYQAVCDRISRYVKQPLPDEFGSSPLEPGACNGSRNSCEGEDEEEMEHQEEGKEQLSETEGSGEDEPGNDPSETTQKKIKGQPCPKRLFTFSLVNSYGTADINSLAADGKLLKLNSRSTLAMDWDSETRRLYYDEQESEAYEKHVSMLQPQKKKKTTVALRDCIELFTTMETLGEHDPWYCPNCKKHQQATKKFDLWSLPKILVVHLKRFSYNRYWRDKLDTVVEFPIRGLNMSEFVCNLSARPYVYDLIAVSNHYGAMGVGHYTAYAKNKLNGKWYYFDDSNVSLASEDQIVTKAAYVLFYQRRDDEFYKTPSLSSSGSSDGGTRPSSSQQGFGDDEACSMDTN
How it was run: as §1

Measured: log2 ratio of Biotin-Ahx-Ub-VS probe labelling

O=C(CCl)N1CCc2nc[nH]c2C1c1ccc(Cl)cc1 (stereo not given)
inactive: [1] -0.355 | [2] -0.00322 | [3] -0.0469 | [4] 0.0317 | [5] -0.375
